In all, about 200,000 compounds went through this assay and about 5,100 (2.5%) were called active. The sample as a whole holds a higher share of actives than the screen did. A number with no mark means an inactive call.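 The calls were made as follows: active = activation above the screen-wide mean activation plus 3 SD (cut at about 130% in these data); inactive = the rest.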
Assay: STAT1 signaling activators, primary screen, cell-based, HTS, luciferase reporter (AID 932);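 also: raw ratio to IFN-gamma control signal so 100% means no change and 0% no light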
Conditions: NIH 3T3 STAT1-luciferase reporter, IFN-gamma, luminescence; at 5.5 µM; active compounds read high; 100% = IFN-gamma alone, no compound

| SMILES | activation (% of control) |
| --- | --- |
| COc1ccc(/C=N/Nc2nc3ccccc3o2)cc1OC | 153% (active) |
| CC(=O)c1sc(NC(=O)c2cccc3ccccc23)nc1C | 114% |
| CC(C)(C)C(=O)NCCCNc1ccc([N+](=O)[O-])cc1 | 112% |
| CCCc1cc(-c2nc(-c3ccc(C)cc3)cs2)ccn1 | 99.8% |
| O=C(CNC(=O)COc1ccccc1)NCCc1ccccn1 | 104% |
| COc1ccc(C2Nc3ccccc3C(=O)N2c2ccc(Cl)cc2)cc1Cn1cc([N+](=O)[O-])cn1 (stereo unspecified) | 181% (active) |
| O=C(COC(=O)c1ccc2c(c1)OCCO2)NCc1ccccc1 | 101% |
| O=C(N/N=C/c1ccc2c(c1)OCO2)C(=O)N1CCCC1 | 132% (active) |
| CSc1ccccc1NC(=O)CN(C)CC(=O)Nc1cccc(Br)c1 | 89.3% |
| O=C1Nc2cc(Cl)c(Cl)cc2N(O)N1c1ccccc1Cl | 82.7% |
| OCCC1CN(Cc2cnc(-c3ccccc3)s2)CCN1CCc1ccccc1 (stereo unspecified) | 100% |
| COc1cc(/C=C2/C(=O)ON=C2C)ccc1OCc1ccccc1F | 129% (active) |
| CC1CN(CCOc2ccccc2[N+](=O)[O-])CC(C)O1 (stereo unspecified) | 101% |
| Cc1nc2nc[nH]n2c(=O)c1C/C=C/c1ccccc1 | 102% |
| Cc1ccc(Oc2cnn(-c3ccccc3)c(=O)c2Br)cc1 | 108% |
| Cc1cc(Oc2ccccc2)nc(N2CCOCC2)n1 | 100% |
| COc1ccc(N2CCN(C(=O)COc3ccc4c(C)cc(=O)oc4c3)CC2)cc1 | 93.8% |
| Cc1c(C(=O)Nc2ccccc2)sc2nc3n(c(=O)c12)CCCCC3 | 130% (active) |
| COC(=O)c1cc(NC(=O)C2C3C=CC(C3)C2C(=O)O)cc(C(=O)OC)c1 (stereo unspecified) | 101% |
| COc1ccccc1-n1c(=S)[nH]c2c(sc(=S)n2-c2ccc(C)cc2C)c1=O | 97.7% |
| CCc1ccc(/C=C2\SC(N3CCOCC3)=NC2=O)cc1 | 103% |
| COc1ccc(C(C(=O)NC2CCCCC2)N(C(=O)Cc2c[nH]c3ccccc23)c2ccccc2)cc1OC (stereo unspecified) | 105% |
| O=C(/C=C/c1ccco1)Nc1ccc(Oc2ccccc2)cc1 | 134% (active) |
| O=C(c1cc(-c2ccccc2O)on1)N1CCCC1 | 108% |

| SMILES | activation (% of control) |
| --- | --- |
| CCNc1nc(NC(C)C)nc(N2CC(=O)N(CC(=O)OCC)C2=N)n1 | 93.2% |
| Cc1ccc(/C=N/NC(=O)CSc2nc3ccccc3o2)cc1 | 111% |
| COc1ccc2[nH]c(=O)c(-c3noc(-c4ccc(F)cc4)n3)cc2c1 | 114% |
| Cc1cccc(NC(=O)c2cccc(C(F)(F)F)c2)c1 | 107% |
| CN(C)CCn1c(=S)[nH]c2ccc(Cl)cc2c1=O | 95.1% |
| O=C(Nc1ccc(NC(=O)c2cccs2)cn1)c1ccco1 | 142% (active) |
| O=C(NCc1ccc2c(c1)OCO2)c1ccc(Cl)s1 | 99.1% |
| CCCNC(=S)N1CCCC(c2nc3ccccc3[nH]2)C1 (stereo unspecified) | 94.6% |
| CCOC(=O)/C(C#N)=C/c1ccc(N2CCCCC2)cc1 | 155% (active) |
| CCOC(=O)c1c(NC(=S)NC(=O)/C=C/c2cccs2)sc(C)c1C | 105% |
| O=C(NCCCN1CCN(c2ccc(F)cc2)CC1)Nc1ccc([N+](=O)[O-])cc1 | 88.3% |
| O=c1c2ccccc2nc(N/N=C/c2ccccc2)n1O | 113% |
| Cc1cccc(NC(=O)c2ccccc2NC(=O)C(C)(C)C)n1 | 95.8% |
| COc1ccc(NC(=O)c2ccc(OC)cc2)cc1 | 140% (active) |
| COc1ccccc1N1CCN(C(=O)c2cc(-c3ccc(Br)cc3)on2)CC1 | 99.6% |
| Cc1ccccc1Nc1nc(N)nc(CSc2ccccc2)n1 | 183% (active) |
| Cc1ccc(C(=O)NC2CCN(C(=O)N3CCOCC3)CC2)cc1 | 98.8% |
| Cc1ccc(Cc2nc(-c3cccc(C)c3)no2)cc1 | 115% |
| Cn1c(=NC(=O)c2ccco2)sc2cccc(F)c21 | 135% (active) |
| Cn1c(SCc2c(F)cccc2Cl)nnc1-c1cnccn1 | 130% (active) |
| Cn1c(SCC(=O)NC2CCCCC2)nnc1-c1ccc(N)cc1 | 101% |
| COC(=O)c1ccc(NC(=O)c2ccco2)cc1 | 124% |
| COc1ccc(OC)c2[nH]c(=O)c(CCNC(=O)C(=O)c3c[nH]c4ccccc34)cc12 | 95.3% |
| C(=N\Nc1ccc2ccccc2n1)/c1ccc2c(c1)OCO2 | 35.8% |

| SMILES | activation (% of control) |
| --- | --- |
| CC(C)n1c(=O)[nH]c2cc(C(=O)Nc3ccccc3)ccc21 | 128% |
| COc1ccc(-c2cc(C(=O)NCCCn3ccnc3)no2)cc1 | 110% |
| Cc1cc(C)n2nc(C(=O)N3CCN(Cc4ccc5c(c4)OCO5)CC3)nc2n1 | 108% |
| CN(CC(=O)NCCc1ccccc1)S(=O)(=O)c1cnc[nH]1 | 95.9% |
| CN(C)/C=C(/C(=O)c1ccc(F)cc1)S(=O)(=O)c1ccc(F)cc1 | 106% |
| Cc1noc(NS(=O)(=O)c2ccc(N/C=C/C(=O)c3ccccc3)cc2)c1C | 113% |
| COCCCNC(=O)Cn1cc(/C=C(\C#N)C(=O)N2CCN(c3ccccc3)CC2)c2ccccc21 | 96.8% |
| c1ccc(CCc2nc(-c3ccncc3)no2)cc1 | 117% |
| Cc1ccc(NN=C2C(=O)OC(C)(C)OC2=O)c(C)c1 | 132% (active) |
| CC(C)c1ccc(C(=O)NCCCc2ccccc2)cc1 | 131% (active) |
| Cc1nnnn1/C(=C\c1ccccc1)C(=O)OCC(=O)N1CC2(C)CC1CC(C)(C)C2 (stereo unspecified) | 99.2% |
| COc1ccc(-c2nc3n(c2Br)CCC3)cc1 | 131% (active) |
| Cc1[nH]nc(SCC(=O)NCC(C)C)c1[N+](=O)[O-] | 102% |
| COc1cccc(-n2nc(C(=O)N3CCN(Cc4ccccc4)CC3)c3ccccc3c2=O)c1 | 99.9% |
| COc1ccc(Nc2nc(-c3ccccc3)cs2)cc1 | 142% (active) |
| CC(C)CCN1CCN(Cc2ccc(C(F)(F)F)cc2)CC1CCO (stereo unspecified) | 100% |
| Cc1ccc(NC(=S)N(CCCN2CCCC2)Cc2cccn2Cc2ccc(Cl)cc2)cc1 | 85.3% |
| Cc1ccc(C)c(NC(=S)NNC(=O)c2csc(C)c2)c1 | 97.8% |
| CCOc1nc(-c2ccc(OC)cc2)ccc1-c1noc(-c2cc(OC)c(OC)c(OC)c2)n1 | 102% |
| Cc1cc(-c2n[nH]c(=S)n2-c2ccc(C)c(C)c2)no1 | 90.1% |
| O=C(Nc1ccccc1)c1nnsc1S(=O)(=O)c1ccc(Cl)cc1 | 90% |
| O=C(NNC(=O)C1C2CCC(C2)C1C(=O)O)c1ccc(Cl)cc1 (stereo unspecified) | 110% |
| COc1ccc(-n2ncc3c(N4CCc5ccccc54)ncnc32)cc1 | 137% (active) |
